# Measured values as given in publication PMC12136788.
# Changes are numbered by the printed parent chain. Whole data set: some 24,000 sequences, median “enrichment r” near 0.99, cut for the highest 2% near 3.7. Only a selection was taken, and the highest values are over-represented in it overall.
# B1: chr16:5009651:5009652:-_ENSMUSG00000022540_ENSMUST00000023191|mus_hu|FALSE|FALSE (ssRNA)
# RNA: GGGAGUUCUACAGUCCGACGAUCUGCAGGGAGACGGUGAAGUAGACCAGGGCGUCGUUGAGCCAGGGGAUCACGCACUCCACUUUGUGCACGUGGCUCACCUCCAGGCGCUGAGAGCCCCACUCGAACAUGGCCCCAGGGCUACAACAGAGGAUUGAGCAUCA
# B2: 133220860_133220980_1226_CDS_ENSMUSG00000043257_ENSMUST00000062118|mouse|control|control (ssRNA)
# RNA: GGGAGUUCUACAGUCCGACGAUCGUAUAUUAGAGGAAGGUCCCAGGAGCACCAUGGGGGUGCAUUUUCUCCUGCAAGCCGGUAGCCUUUGUCGGCAGCUAGCUGCAGCAAGGGCUCAGGGAUGGAGGGGGCUGAGCCUGGUGACAACAGAGGAUUGAGCAUCA
# B3: chr7:141441981:141441982:+_ENSG00000106028_ENST00000265304|hu_mus|hu_hu_hu_mus_False|48_88 (ssRNA)
# RNA: GGGAGUUCUACAGUCCGACGAUCCUCAUGUCUUACAAACUGACGAAGUACCUGUAACACAGGUCUUCGAAACAUGGCUUCUGUUUUCUUUUCUUACUAAUCUUUAGGCUUUUCCUAAAGGAAAGAAAGAAAAGAGAAAAAUGACAACAGAGGAUUGAGCAUCA
# B4: chr17:56552419:56552420:-_ENSMUSG00000013236_ENSMUST00000086828|mus_mus|mus_mus_mus_hu_False|18_78 (ssRNA)
# RNA: GGGAGUUCUACAGUCCGACGAUCAAAAAAUACACUAUUUAAAAAAAAUGAAAUGUCAGAAAAAGAAGUUACACUGAGAGUUUUAAAAGAAAGCUGGAUUCUGGUCCCAGCCCAGUGGCAGGCAGGGGCAGAGCGGGGAGGAGCCAACAGAGGAUUGAGCAUCA
# B5: chr17:56552419:56552420:-_ENSMUSG00000013236_ENSMUST00000086828|mus_mus|mus_mus_mus_hu_False|38_78 (ssRNA)
# RNA: GGGAGUUCUACAGUCCGACGAUCAAAAAAUACACUAUUUAAAAAAAAUGAAAUGUCAGAAAAAGAAGUUACACUGAGAGUUUUAAAAGAAAGCUGGAAAAAAAAUGCAGCCCAGUGUCCCCAGGCUGCAGAGCGGGGAGGAGCCAACAGAGGAUUGAGCAUCA
# B6: chr17:56552419:56552420:-_ENSMUSG00000013236_ENSMUST00000086828|mus_mus|mus_mus_mus_hu_False|48_78 (ssRNA)
# RNA: GGGAGUUCUACAGUCCGACGAUCAAAAAAUACACUAUUUAAAAAAAAUGAAAUGUCAGAAAAAGAAGUUACACUGAGAGUUUUAAAAAAAAAUAAGAUUCUGGUCCCAGCCCAGUGUCCCCAGGCUGCAGAGCGGGGAGGAGCCAACAGAGGAUUGAGCAUCA
# B7: chr17:56552419:56552420:-_ENSMUSG00000013236_ENSMUST00000086828|mus_mus|mus_mus_mus_hu_False|78_78 (ssRNA)
# RNA: B6 RNA with A88G, A92G, U93C, A94U, A95G
# B8: chr4:153332861:153332862:-_ENSG00000109670_ENST00000281708|hu_mus|FALSE|FALSE (ssRNA)
# RNA: GGGAGUUCUACAGUCCGACGAUCCUCCUCUUGAUGUCUCGCUUGCUGCUGUGGAUCCUCCUCAACCACGCGAUUCAUCUGUCCCUCAUCAACCUGGCUUGAGGAAGCAUUCCCUCUCAGAGAGCCUCCAGUUCGUCGUCUUUUCAACAGAGGAUUGAGCAUCA
# B9: 46544062_46544572_2905_CDS_ENSG00000123200_ENST00000242848|human|control|control (ssRNA)
# RNA: GGGAGUUCUACAGUCCGACGAUCUUCUUGAGGUCGUACAACUUGGCUCAAGAGUCUGUGUUUUUCAUUUUUAUCAUCUCCACUGUUGUAGGCAUCACUGUCCGGAGAAUGUUCACGCCGGCGCUUCGGGGACUGUCUAGGGCUCAACAGAGGAUUGAGCAUCA
# B10: chr2:180329438:180329439:+_ENSMUSG00000049401_ENSMUST00000029087|mus_mus|FALSE|FALSE (ssRNA)
# RNA: GGGAGUUCUACAGUCCGACGAUCCUCAGAGACACCCUGAGGAUCUGGCUCCCCUGGGACCUGCUCCUGCCUGUUCCCCUCCAACUUCCUCUUCUUGCUUUCUUUGGGACUCGGGGACUUAGCCUCAUGCCUUUGGUCCCCAUCCAACAGAGGAUUGAGCAUCA
# B11: chr3:150289932:150289933:+_ENSG00000144895_ENST00000460851|hu_hu|hu_hu_hu_mus_False|18_28 (ssRNA)
# RNA: GGGAGUUCUACAGUCCGACGAUCCUUGUAGUUUUUAACAUCCCAUACUUCCAUUUGUCCUCGAAGAUUUCCAAAUCCAGCCAGCACUAAUAUAUGUCCAUGAGGGCUAUAGUAGGCUGCAUUACGAGGACCAGUCCCAAAGUCCAACAGAGGAUUGAGCAUCA
# B12: chr16:94664382:94664383:+_ENSMUSG00000040785_ENSMUST00000117648|mus_hu|FALSE|FALSE (ssRNA)
# RNA: GGGAGUUCUACAGUCCGACGAUCAAAAGCUGGUGCUGAAGAUGAAUCUGACACUGGUUUAGACUUUACAUCUGGUUUAAAUUCCCUAGCAGCUGGAUUCAGUUGUAGUUUAACUCGUACAUACUCCCCUGCUUUUGAAAUUUCCAACAGAGGAUUGAGCAUCA
# B13: chr11:88707168:88707169:-_ENSMUSG00000018428_ENSMUST00000018572|mus_mus|FALSE|FALSE (ssRNA)
# RNA: GGGAGUUCUACAGUCCGACGAUCAAGGGGAAGAGCGAACGCAACUGGAUUGCCAUCUUGGAGUCAGUCGAUGUGAAGUAGCUACACCUGCUCCUGGGCGACCGUCUAGGCACUCAAUCCUCCCGCCACCGCCCCCUGGCCCCCCAACAGAGGAUUGAGCAUCA
# B14: chr3:184044699:184044700:+_ENSG00000114867_ENST00000411531|hu_hu|motif|central (ssRNA)
# RNA: GGGAGUUCUACAGUCCGACGAUCAUUAUCUGUGCUUUCUGUGGGUACCGCUUGUUGAAGGGCUGAGAAGCGAUUCAAAGUACGGGUAGCUGGGCGAGCAGCUUCUGAUGCUGCGUCUGAGGGCUUGGCUCCUGAGCCUCCGCUCAACAGAGGAUUGAGCAUCA
# B15: chrX:77155053:77155054:+_ENSG00000131174_ENST00000481445|hu_hu|motif|central (ssRNA)
# RNA: GGGAGUUCUACAGUCCGACGAUCCGAACUUGGAGACGAUUUAGUGCGCUUUUGACCAAGGGAAACAUCGUGAAGGUGAAGCGGGAACUGCGGCAAUACAGCUGCUGCUUUGGUGCCAAUUCGCUUCAGGUACCCUUGAAGUGACAACAGAGGAUUGAGCAUCA
# B16: chr2:153237265:153237266:-_ENSMUSG00000061411_ENSMUST00000109784|mus_mus|mus_mus_mus_hu_False|18_78 (ssRNA)
# RNA: GGGAGUUCUACAGUCCGACGAUCAAAAAAAAAAAAAAAAAAGUGUCCUUGUGCCCAAAGUCUCAGAUGCUUGGAGUGUGGCUAGAAACAGCUCUUUUGGAUCCCACCUCUUUCAAAAAACAGUGUAACCAACUGGUGAGGCAGCAACAGAGGAUUGAGCAUCA
# B17: chr2:153237265:153237266:-_ENSMUSG00000061411_ENSMUST00000109784|mus_mus|mus_mus_mus_hu_False|18_58 (ssRNA)
# RNA: B16 RNA with A66G, U78C, G79A
# B18: chr2:153237265:153237266:-_ENSMUSG00000061411_ENSMUST00000109784|mus_mus|mus_mus_mus_hu_False|1_18 (ssRNA)
# RNA: B16 RNA with A66G, G137A, A138G, G140C, C141A, A142G
# B19: chr5:71490711:71490712:+_ENSG00000131711_ENST00000296755|hu_hu|motif|central (ssRNA)
# RNA: GGGAGUUCUACAGUCCGACGAUCCACAGGAGUGGGCACCUGGCCAGUGAGAUCCUUUUGGGUGGCCAGUGGCUGCUUCAGAAAGUCGGGAUGUUUGAGCUUUUCCAACCCUUCCAGGAUGUUGUACUGGGUGCUGUUCCCAGGCAACAGAGGAUUGAGCAUCA
# B20: chr2:153237265:153237266:-_ENSMUSG00000061411_ENSMUST00000109784|mus_mus|mus_mus_mus_hu_False|18_18 (ssRNA)
# RNA: B16 RNA with A66G
# B21: chr2:153237265:153237266:-_ENSMUSG00000061411_ENSMUST00000109784|mus_mus|mus_mus_mus_hu_False|18_28 (ssRNA)
# RNA: B16 RNA with A66G, A115G
# B22: chr11:46405157:46405158:+_ENSG00000110492_ENST00000395566|hu_hu|hu_hu_hu_mus_False|8_58 (ssRNA)
# RNA: GGGAGUUCUACAGUCCGACGAUCCCCUCCCCACUUUGGGCACUUGGUGUGGGCGUGAGAGGACAGGCGUGAUUGACAAAGCUAACGGGAAGACAAAAGGCACUGGUGGGUUAUAUCUUGGGCCUGUGAGAGGGAGGGGCUCCGCAACAGAGGAUUGAGCAUCA
# Target: T1, UNK ZnF1-3 (human, UniProt Q9C0B0 31-174)
# T1 sequence: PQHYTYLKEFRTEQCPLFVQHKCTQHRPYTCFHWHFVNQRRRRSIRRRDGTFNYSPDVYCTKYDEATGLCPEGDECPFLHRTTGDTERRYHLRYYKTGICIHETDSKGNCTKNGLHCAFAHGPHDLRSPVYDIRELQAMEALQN
# Experiment: nsRBNS (natural sequence RNA bind-n-seq); RBNS binding buffer (assumed for nsRBNS): 25 mM Tris pH 7.5, 150 mM KCl, 3 mM MgCl2, 0.01% Triton X-100, 500 ug/ml BSA, 20 U/ml SUPERase-In, 4 C; UNK is unkempt and MSI1 is Musashi-1; names of the RNAs are library labels; protein concentration not given here; high values mean tight binding
row,Binder,binding signal [enrichment R]
1,B1,0.75
2,B2,1.08
3,B3,0.351
4,B4,3.82
5,B5,9.26
6,B6,9.32
7,B7,4.51
8,B8,0.439
9,B9,0.885
10,B10,0.716
11,B11,0.862
12,B12,1
13,B13,1.08
14,B14,0.754
15,B15,0.887
16,B16,4.87
17,B17,4.98
18,B18,6.33
19,B19,1.1
20,B20,5.16
21,B21,3.55
22,B22,3.13
